Consider 22 compounds from PubChem BioAssay.

Each structure is given as a SMILES string. Where “and” joins values, the source holds several entries; their conditions need not be identical. Equal entries are not always repeated. For part of these data: Measured potencies and affinities stand elsewhere. Calls of active or inactive are those of the source.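 The calls were made as follows, unless noted: active = compounds killing one labelled cell type while sparing the other, by normalised counts and ratio limits, not self-fluorescent; inactive = the rest.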

Assay [1] in a line: blockers of polyQ-driven CASP3 activation – cell-based (AID 1583). To be noted: polyglutamine-induced caspase-3 activation, cell assay; stronger effect = higher value;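 tested at 10 µM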.
The nature of assay [2]: yeast 75Q aggregation reduction – 75Q-TubU reporter (AID 1593). To be noted: Yeast 75Q polyglutamine aggregation reporter.
Assay [3] can be described thus: restoration of touch response, mutant HTT neurons – whole organism, C. elegans mechanosensory neurons, N-terminal huntingtin (AID 1599). To be noted: C. elegans polyQ-huntingtin mechanosensory neurons, stronger effect = higher value.
Assay [4] can be described thus: blockers of cytochrome c efflux from mitochondria – biochemical, purified mitochondria (AID 1603).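 Also: mouse liver mitochondria challenged with calcium chloride; signal normalized to the plate average as 100%.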 To be noted: stronger effect = lower value.
Assay [5] in a line: polyglutamine aggregate formation blockers (AID 1604). As to conditions: polyglutamine-induced protein aggregation inhibition assay; stronger effect = higher value; tested at 2.5 µM.
Assay [6] can be described thus: glutamate transport activators, MN-1 cells, MN-1 cell line (AID 1612).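 Also: tested at 1 µM final; 0% = mean of DMSO vehicle wells on each plate; positive means more glutamate uptake than control and negative means less.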 As to conditions: MN-1 motor neuron cells, stronger effect = higher value.
Assay [7] is described as follows: GFP-Q80 aggregate reduction, neuronal-like cells, cell-based, NGF-treated PC12, GFPQ80 (AID 1614).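 Also: lower means fewer inclusions and 0 means no inclusions at all.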 As to conditions: PC12 NGF-treated GFP-polyQ80 inclusion reduction.
Assay [8] in a line: 75Q-TubH aggregate inhibition, S. cerevisiae, yeast (AID 1616). To be noted: S. cerevisiae 75Q-TubH polyglutamine aggregation suppression; stronger effect = higher value.
Assay [9] in a line: P. berghei load reduction in hepatocytes – cell-based, HepG2, luciferase luminescence, HepG2 viability, primary screen (AID 624349; in the data active = parasite load remaining mostly below about 12%, no sharp cut-off; inactive = mostly above about 10%;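 also: 100% = mean of DMSO negative control wells on the same plate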). As to conditions: P. berghei liver stage in HepG2, luciferase luminescence, concentration not given here; parasite load remaining: stronger effect = lower value; viability: measured here: HepG2 viability without parasites.
Assay [10] concerns the target 6-phosphogluconate dehydrogenase, decarboxylating (Homo sapiens) (UniProt P52209). In words: inhibition of human phosphogluconate dehydrogenase – biochemical, recombinant enzyme, NADPH absorbance, primary screen (AID 1159550;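 active = at least 20% inhibition of 6-phosphogluconate dehydrogenase activity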). To be noted: recombinant 6PGD, NADPH absorbance 341 nm; at 10 µM; stronger effect = higher value.
Assay [11] can be described thus: EMT-state selective cytotoxicity in co-culture – imaging, PC-3E GFP, TEM4-18 mCherry, primary screen (AID 1345086).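 As to all read-outs here: cells exposed to compound for 72 h before imaging.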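 As to red/green cell ratio (normalised): normalised mesenchymal count divided by normalised epithelial count so high means epithelial killing.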 As to conditions: PC-3E GFP / TEM4-18 mCherry co-culture, imaging cell counts, at 1 µM; for red/green cell ratio (normalised): actives lie on both sides, counts scaled to control wells, 1 = unselective.
A short description of assay [12]: viability loss with induced miR-34 in A549 – imaging, A549 dox-inducible miR-34, nuclei and caspase counts, primary screen (AID 1347080;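 active = compounds whose cell count with miR-34 switched on is under 0.7 times the count with it off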). To be noted: A549 miR-34 inducible, Hoechst nuclei count, 48 h.
Assay [13] concerns the target NAD(+) hydrolase SARM1 (Homo sapiens) (UniProt Q6SZW1). The experiment in a line: blocking NAD cleavage by SARM1 SAM-TIR – cell lysate, NAD-Glo luminescence (AID 1508614;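 active = compound whose remaining NAD level is above about 45 nM, limit read from the data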;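 also: higher remaining NAD means stronger inhibition of SARM1 NADase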). As to conditions: SAM-TIR HEK293T lysate NADase, at 1 µM, stronger effect = higher value.
The target in assay [14] is Mitogen-activated protein kinase 7 (Homo sapiens) (UniProt Q13164). The experiment in a line: Gal4-ERK5 driven luciferase induction – cell-based, HTS, primary screen (AID 1508626;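 active = luciferase signal above three times the same-plate solvent-only control wells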;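 also: luciferase driven by Gal4-ERK5 fusion binding five Gal4 sites before minimal TATA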). To be noted: HeLa Gal4-ERK5 transactivation, 18 h, at 5 µM, stronger effect = higher value.
Setting [15] is: measured here: epithelial PC-3E GFP cell survival.
Where [16] appears, read: measured here: mesenchymal TEM4-18 mCherry cell survival.
[17] abbreviates: stronger effect = lower value, cell number ratio, induced over uninduced.
Setting [18] is: measured here: relative caspase fold change +Dox/-Dox.
Setting [19] is: measured here: total cells with miR-34 induction, stronger effect = lower value.
Where [20] appears, read: measured here: total cells without miR-34 induction.

Sequence of Mitogen-activated protein kinase 7 (Homo sapiens) (Q13164 whole entry, looked up, the tested form may be a part): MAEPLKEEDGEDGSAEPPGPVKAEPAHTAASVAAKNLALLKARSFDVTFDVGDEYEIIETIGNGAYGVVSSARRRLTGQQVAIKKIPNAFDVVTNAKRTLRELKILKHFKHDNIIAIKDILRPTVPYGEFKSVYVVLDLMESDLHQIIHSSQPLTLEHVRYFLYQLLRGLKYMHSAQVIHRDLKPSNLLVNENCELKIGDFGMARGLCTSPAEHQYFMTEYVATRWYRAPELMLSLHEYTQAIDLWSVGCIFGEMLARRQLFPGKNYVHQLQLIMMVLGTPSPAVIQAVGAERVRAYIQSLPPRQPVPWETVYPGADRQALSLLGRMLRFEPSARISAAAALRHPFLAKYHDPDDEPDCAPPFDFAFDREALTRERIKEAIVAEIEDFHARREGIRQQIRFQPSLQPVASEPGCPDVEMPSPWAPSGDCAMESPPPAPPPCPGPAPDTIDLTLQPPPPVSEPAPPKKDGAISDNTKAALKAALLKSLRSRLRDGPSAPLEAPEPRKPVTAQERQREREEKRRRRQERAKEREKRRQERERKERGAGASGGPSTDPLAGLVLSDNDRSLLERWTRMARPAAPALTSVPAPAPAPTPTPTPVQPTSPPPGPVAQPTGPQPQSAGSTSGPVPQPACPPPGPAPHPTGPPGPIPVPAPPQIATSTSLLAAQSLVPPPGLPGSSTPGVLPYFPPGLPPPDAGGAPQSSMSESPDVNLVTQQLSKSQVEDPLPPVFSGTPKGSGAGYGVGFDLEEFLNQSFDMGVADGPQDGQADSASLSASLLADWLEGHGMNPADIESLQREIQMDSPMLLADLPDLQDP
Sequence of NAD(+) hydrolase SARM1 (Homo sapiens) (Q6SZW1 whole entry, looked up, the tested form may be a part): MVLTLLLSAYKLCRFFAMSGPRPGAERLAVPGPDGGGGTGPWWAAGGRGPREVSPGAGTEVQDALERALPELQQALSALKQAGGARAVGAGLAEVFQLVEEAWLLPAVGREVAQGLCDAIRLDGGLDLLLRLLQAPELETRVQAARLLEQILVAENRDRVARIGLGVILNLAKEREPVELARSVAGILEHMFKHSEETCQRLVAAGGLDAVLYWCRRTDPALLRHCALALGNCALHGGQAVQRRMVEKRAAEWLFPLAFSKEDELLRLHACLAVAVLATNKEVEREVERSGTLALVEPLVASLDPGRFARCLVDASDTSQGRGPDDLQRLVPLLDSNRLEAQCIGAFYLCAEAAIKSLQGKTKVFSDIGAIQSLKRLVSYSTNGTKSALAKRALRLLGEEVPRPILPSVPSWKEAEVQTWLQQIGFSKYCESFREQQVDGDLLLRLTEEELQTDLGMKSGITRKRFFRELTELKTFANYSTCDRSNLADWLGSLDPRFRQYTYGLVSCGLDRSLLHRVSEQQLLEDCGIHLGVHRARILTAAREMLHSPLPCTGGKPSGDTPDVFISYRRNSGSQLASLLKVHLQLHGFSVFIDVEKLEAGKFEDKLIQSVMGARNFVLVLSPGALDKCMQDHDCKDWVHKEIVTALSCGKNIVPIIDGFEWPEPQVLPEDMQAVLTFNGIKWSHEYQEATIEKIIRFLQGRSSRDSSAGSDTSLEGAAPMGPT
Sequence of 6-phosphogluconate dehydrogenase, decarboxylating (Homo sapiens) (P52209 whole entry, looked up): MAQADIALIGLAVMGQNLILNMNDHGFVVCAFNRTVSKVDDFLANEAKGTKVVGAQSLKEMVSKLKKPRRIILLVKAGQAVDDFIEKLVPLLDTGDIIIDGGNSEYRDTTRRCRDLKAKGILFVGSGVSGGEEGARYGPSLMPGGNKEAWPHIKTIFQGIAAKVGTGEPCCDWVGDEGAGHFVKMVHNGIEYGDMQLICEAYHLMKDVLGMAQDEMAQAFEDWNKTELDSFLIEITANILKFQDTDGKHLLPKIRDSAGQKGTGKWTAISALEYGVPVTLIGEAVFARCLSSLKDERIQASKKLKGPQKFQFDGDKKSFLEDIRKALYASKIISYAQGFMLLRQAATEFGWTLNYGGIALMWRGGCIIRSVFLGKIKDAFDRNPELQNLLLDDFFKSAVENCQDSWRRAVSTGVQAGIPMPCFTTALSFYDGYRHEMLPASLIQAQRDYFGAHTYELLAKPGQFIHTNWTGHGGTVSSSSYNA

Consider `CCCCCCCCCCCCCCCC(=O)OC/C=C(C)/C=C/C=C(C)/C=C/C1=C(C)CCCC1(C)C`, for which the inhibition in assay [1] is -19.1%; in assay [10] it was 1.58% (inactive). Moreover, the score in assay [2] turned out to be 1.38. The same compound yielded a rescue above control in [3] of 3.93. For the same compound, in [4], the cytochrome c release ratio is 1.03. In [5], this compound registered an inhibition of aggregation of 46%. Moreover, the glutamate uptake change in assay [6] was 4.94%. In assay [7], this compound showed an inclusion score of 2. In addition, the aggregation suppression score in [8] was 0.6. In addition, the parasite load remaining in [9] is 174% (inactive) and 50.5% (inactive). Also, in [9], the viability was 86.2% and 95%. Besides, in assay [11], the red/green cell ratio (normalised) is 1.41 (inactive). Also, the normalised cell number turned out to be 0.95 in assay [11] (setting [15]) and 1.34 in assay [11] (setting [16]). Besides, the values for the fold change in [12] (setting [17]) and in assay [12] (setting [18]) were 0.809 (inactive) and 0.861, respectively. Moreover, the values for the cell count in assay [12] (setting [19]) and in assay [12] (setting [20]) were 9920 and 12300, respectively. For the same compound, the remaining NAD in [13] was 10 nM (inactive). In addition, the luciferase signal in assay [14] was 624 AU (active).
In the case of `CC(=C(CCOP(=O)(O)O)SC(=O)c1ccccc1)N(C=O)Cc1cnc(C)nc1N`, the inhibition in assay [1] is 9.82%; in assay [10], -10.8% (inactive). The same compound had a score in assay [2] of 1.37. Also, the rescue above control in assay [3] was 3.18. Besides, in assay [4], the cytochrome c release ratio stood at 0.86. Moreover, in assay [5], the inhibition of aggregation was 39.4%. Further, in assay [6], the glutamate uptake change was 18.4%. The inclusion score in assay [7] amounted to 2. In addition, the aggregation suppression score in [8] was 0.998. Besides, in assay [11], the red/green cell ratio (normalised) was 0.95 (inactive). The normalised cell number in assay [11] (setting [15]) worked out at 1.05; in assay [11] (setting [16]), 1. Also, the remaining NAD in [13] was 10 nM (inactive).
As to `O=C(O)CN(CCN(CC(=O)O)CC(=O)O)CC(=O)O`, the inhibition is 13.2% in assay [1] and 8.13% (inactive) in assay [10]. In assay [2], this compound gave a score of 1.69. Besides, in assay [3], the rescue above control was -6.51. Moreover, the cytochrome c release ratio in [4] was found to be 0.54. In assay [5], this compound came in with an inhibition of aggregation of 72.4%. The glutamate uptake change in [6] was -23.4%. Besides, in assay [7], the inclusion score amounted to 1.5. Besides, in assay [8], the aggregation suppression score amounted to 1.43. Also, the parasite load remaining in assay [9] is 74.6% (inactive) and 69.8% (inactive). The viability in assay [9] was 73.4% and 97.7%. The red/green cell ratio (normalised) in [11] was 1.05 (inactive) and 0.92 (inactive). Besides, the normalised cell number was 1.05 and 1.23 in assay [11] (setting [15]); 1.11 and 1.13 in assay [11] (setting [16]). The fold change is 0.899 (inactive) in assay [12] (setting [17]) and 3.42 in [12] (setting [18]). In addition, the cell count amounted to 11600 in [12] (setting [19]) and 12900 in assay [12] (setting [20]). In addition, the remaining NAD in assay [13] was 10 nM (inactive).
For `C[n+]1cccc(C(=O)[O-])c1`, the parasite load remaining in [9] is 79.8% (inactive). In [9], the viability stood at 103%. The inhibition in [10] was -5.32% (inactive). Also, the red/green cell ratio (normalised) in [11] was 0.83 (inactive). Further, the normalised cell number in assay [11] (setting [15]) worked out at 0.9; in assay [11] (setting [16]), 0.75. The figures for the fold change in assay [12] (setting [17]) and in assay [12] (setting [18]) were 0.877 (inactive) and 1.44, respectively. Besides, the cell count in [12] (setting [19]) was 9790; in assay [12] (setting [20]) it was 11200. Besides, the luciferase signal in [14] is 44 AU (inactive).
Turning to `COc1c(CC(=O)c2cc3c(cc2O)OC(C)(C)C(O)C3)ccc2c1C=CC(C)(C)O2` (stereo not drawn), the inhibition in [10] is 5.33% (inactive). Also, the red/green cell ratio (normalised) in assay [11] is 0.66 (inactive). Besides, the figures for the normalised cell number in [11] (setting [15]) and in assay [11] (setting [16]) were 1.48 and 0.97, respectively. The luciferase signal in assay [14] is 40 AU (inactive).
For the compound `C=C1C(=O)O[C@@H]2C[C@@]3(C)CCC[C@H](C)C3=C[C@H]12`, the inhibition in assay [10] is 8.8% (inactive). Also, the red/green cell ratio (normalised) in assay [11] was 1.12 (inactive). Also, the figures for the normalised cell number in [11] (setting [15]) and in [11] (setting [16]) were 0.81 and 0.9, respectively. The luciferase signal in assay [14] was 84 AU (inactive).
The like results for `COc1c2ccccc2nc2occc12` were, in that order, 7.87% (inactive), 1.02 (inactive), 1.03, 1.05 and 40 AU (inactive).
Turning to `COc1cc(-c2coc3cc(O[C@@H]4O[C@H](CO)[C@@H](O)[C@H](O)[C@H]4O)c(OC)c(O)c3c2=O)cc(O)c1OC`, in assay [10], the inhibition is -0.763% (inactive). Further, the red/green cell ratio (normalised) in [11] is 0.96 (inactive). In addition, the normalised cell number came to 0.99 in [11] (setting [15]) and 0.95 in [11] (setting [16]). Moreover, the luciferase signal in assay [14] is 68 AU (inactive).
The matching figures for `C=CCCCCCCCCCCCC(O)CC(O)COC(C)=O` (stereo not drawn) (tested in a mixture with another compound): 4.12% (inactive), 0.92 (inactive), 1, 0.92 and 36 AU (inactive).
Consider `COc1cc(C)c2c(c1C=O)Oc1c(c(C)c(O)c3c1C(O)OC3=O)OC2=O` (stereo not drawn), for which the inhibition in assay [10] is -0.395% (inactive). Besides, in [11], the red/green cell ratio (normalised) is 0.74 (inactive). Moreover, the values for the normalised cell number in assay [11] (setting [15]) and in [11] (setting [16]) were 0.95 and 0.7, respectively. For the same compound, in assay [14], the luciferase signal was 44 AU (inactive).
The like results for `C=CC(C1=CC(=O)C(OC)=CC1=O)c1ccc(O)cc1` (stereo not drawn) were, in that order, 1.39% (inactive), 0.91 (inactive), 1.05, 0.95 and 136 AU (inactive).
For the compound `CC1=CCc2c(cc3oc(C)cc(=O)c3c2O)OC1`, the inhibition in [10] is 0.892% (inactive). For the same compound, in assay [11], the red/green cell ratio (normalised) is 1.1 (inactive). The normalised cell number is 1.02 in assay [11] (setting [15]) and 1.12 in [11] (setting [16]). Also, the luciferase signal in assay [14] is 16 AU (inactive).
The like results for `CCOC(=O)c1c(C)cc(O)c(C=O)c1O` were, in that order, -5.47% (inactive), 0.95 (inactive), 0.99, 0.94 and 56 AU (inactive).
For `O=C(O)C1(O)C[C@@H](O)C(O)[C@H](O)C1` (stereo partly drawn), the inhibition in assay [10] is 5.01% (inactive). In addition, the red/green cell ratio (normalised) in assay [11] was 0.8 (inactive). The normalised cell number in [11] (setting [15]) was found to be 1.27; in assay [11] (setting [16]) it was 1.02. For the same compound, the luciferase signal in assay [14] is 12 AU (inactive).
The like results for `CC(C)c1c(O)c(-c2cc3c(c(C(C)C)c2O)CCC2C(C)(C)CCC[C@]32C)cc2c1CCC1C(C)(C)CCC[C@]21C` (stereo partly drawn) were, in that order, -2.25% (inactive), 1 (inactive), 1.03, 1.03 and 40 AU (inactive).
The like results for `NC(C(=O)O)C(O)C(=O)O` (stereo not drawn) were, in that order, 17.7% (inactive), 1.01 (inactive), 1.05, 1.06 and 260 AU (active).
Take `O=c1cc(-c2cc(O)c(O)c(O)c2)oc2cc(O)cc(O)c12`: the inhibition in assay [10] was 5.62% (inactive). Further, in assay [11], the red/green cell ratio (normalised) was 1.14 (inactive). Further, the normalised cell number in [11] (setting [15]) was 0.99; in assay [11] (setting [16]), 1.12. Moreover, in assay [14], the luciferase signal is 72 AU (inactive).
Regarding `COc1ccc2c(C)cc(=O)oc2c1`, in assay [10], the inhibition is 13.6% (inactive). Besides, the red/green cell ratio (normalised) in assay [11] was 1.03 (inactive). Further, the normalised cell number is 1.13 in assay [11] (setting [15]) and 1.16 in assay [11] (setting [16]). Also, the luciferase signal in assay [14] is 60 AU (inactive).
For `CC(C(=O)O)[C@H]1CCC2C3CC=C4C[C@@H](O)CC[C@]4(C)C3CC[C@@]21C` (stereo partly drawn), in assay [10], the inhibition was 8.3% (inactive). Besides, the red/green cell ratio (normalised) in assay [11] is 0.91 (inactive). The figures for the normalised cell number in assay [11] (setting [15]) and in assay [11] (setting [16]) were 1.12 and 1.02, respectively. In addition, the luciferase signal in assay [14] was 44 AU (inactive).
The like results for `CCCCCc1c2c(cc(O)c1C(=O)O)OC(=O)c1c(cc(OC)cc1C(=O)CCCC)O2` were, in that order, 4.81% (inactive), 0.98 (inactive), 1.07, 1.05 and 48 AU (inactive).
The like results for `COc1ccc(-c2coc3c(OC)c(OC)cc(O)c3c2=O)cc1` were, in that order, -3.95% (inactive), 1.01 (inactive), 1.18, 1.19 and 56 AU (inactive).
The matching figures for `COC(=O)c1c(OC)cc2c(c1C)Oc1c(Cl)c(O)c(Cl)c(C)c1C(=O)O2`: -6.18% (inactive), 1.02 (inactive), 1.07, 1.1 and 56 AU (inactive).

A word on the inhibition: it is the relative decrease from the control value, in per cent. For orientation: viability means a read-out of living cells in per cent, often relative to untreated cells.
